GRIN3A LBD mod = modulators (binders) of human NR3A ligand-binding domain. Tm shift relative to glycine control, % at 25 µM. AID 1259313. NR3A LBD differential scanning fluorimetry, Tm shift; 0% = protein alone, 100% = glycine-bound protein. 2.5% of 340,000 active;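 active means melting temperature shift of at least 10% of the positive control shift, at one fixed dose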
FAS TE block = FAS thioesterase (human) inhibition | recombinant FAS-TE, OMFH fluorogenic substrate, fluorescence endpoint | AID 602261 | P49327 | 0.67% of 360,000 active | inhibition, % at 15 µM;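 active means compounds whose normalised, plate-corrected inhibition of enzyme fluorescence in the single-dose primary screen is 50% or more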;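 further: 0% = DMSO with enzyme and 100% = substrate without enzyme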
ADAM10 inh = inhibits human ADAM10; O14672; recombinant ADAM10, EDANS/DABCYL FRET peptide cleavage, 3 h; inhibition, % at 7 µM; 0.62% of 370,000 active; AID 720582;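 active means inhibition above a per-campaign cutoff equal to the mean of compounds falling between control-based bounds plus 3 SD, cut at about 20% in these data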;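 further: 0% = DMSO wells while the 100% control is not disclosed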
Target sequence (O14672 214-748 limits assumed): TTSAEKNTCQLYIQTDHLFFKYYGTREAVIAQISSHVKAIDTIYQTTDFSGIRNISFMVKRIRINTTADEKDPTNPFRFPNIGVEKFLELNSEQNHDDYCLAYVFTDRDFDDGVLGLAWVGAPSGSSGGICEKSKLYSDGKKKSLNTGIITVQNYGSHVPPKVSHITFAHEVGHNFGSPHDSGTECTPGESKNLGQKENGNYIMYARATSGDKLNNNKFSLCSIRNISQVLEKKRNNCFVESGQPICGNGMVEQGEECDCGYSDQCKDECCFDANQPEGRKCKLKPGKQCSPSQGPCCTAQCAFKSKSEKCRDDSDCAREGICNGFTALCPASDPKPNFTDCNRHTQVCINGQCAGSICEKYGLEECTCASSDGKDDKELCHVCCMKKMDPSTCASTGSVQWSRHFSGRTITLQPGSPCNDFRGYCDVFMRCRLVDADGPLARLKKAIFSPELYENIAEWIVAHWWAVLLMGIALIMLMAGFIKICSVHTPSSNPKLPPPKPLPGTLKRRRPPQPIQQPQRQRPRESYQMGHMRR
sPLA2-III inh = Blocks human group III sPLA2 activity; Q9NZ20; QFRET BODIPY PC-A2 liposome hydrolysis, fluorescence; 0.56% of 370,000 active; inhibition, % at 12.2 µM; AID 743126;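 active means inhibition above mean plus 3 SD of compounds lying within the high and low control bounds, cut at about 19% in these data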;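 further: 0% = median of test compound wells and 100% = no enzyme DMSO wells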
ADAM17 inh = inhibits human ADAM17. inhibition, % at 6.95 µM. recombinant ADAM17, EDANS/DABCYL FRET peptide cleavage. 0.83% of 370,000 active;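 active means inhibition above the mean of compounds lying between control limits plus 3 SD, set per campaign, cut at about 8.5% in these data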;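 further: 0% = DMSO-only wells as the low control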
ADAM10 ctr = counter-screen for ADAM17 exosite inhibitors: inhibitors of human ADAM10. 47% of 2,900 active. shares compounds with ADAM17 inh. inhibition, % at 6.95 µM. recombinant ADAM10, EDANS/DABCYL FRET peptide cleavage, 3 h;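 active means mean inhibition over the triplicate runs exceeds the activity threshold set in the earlier primary screen, cut at about 20% in these data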;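 further: 0% = DMSO wells and 100% = marimastat wells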
ADAM17 confirm = confirmation of inhibitors of human ADAM17. shares compounds with ADAM17 inh. 65% of 2,900 active. inhibition, % at 6.95 µM. AID 743257. recombinant ADAM17, EDANS/DABCYL QFRET peptide cleavage;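 active means mean inhibition across replicates above the hit cutoff set in the primary screen, cut at about 8.5% in these data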;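 further: 0% = DMSO wells and 100% = marimastat wells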
Numbers without * were called inactive; i = inactive; x = no result given. A selection: hits, their analogues and other compounds. The true share with any hit is near 4.3%.

SMILES	GRIN3A LBD mod	FAS TE block	ADAM10 inh	sPLA2-III inh	ADAM17 inh	ADAM10 ctr	ADAM17 confirm
Cc1ccc(C(=O)c2ccccc2C(=O)OCC(=O)Nc2ccc(SC(F)F)cc2)cc1	-486	35	18	-23	13*	35*	18*
C[C@H]1[C@@H](N(C)CC2CCCCC2)CC[C@@]23CCCN2C(=O)CCC[C@@H]13	x	x	-4	4	-4	x	x
COc1ccc(CN2C[C@@]3(O)CC[C@@H](O)[C@@H](OC)[C@@H]3[C@@]2(C)[C@H](O)CC=C(C)C)cc1	x	x	-1	4	-2	x	x
O=c1[nH]n(-c2ccccc2Cl)c(=O)c2ccccc12	-2	-3	-6	9	10*	10	10*
CC(C)CC(=O)NC(NC(=S)Nc1ccccc1)C(Cl)(Cl)Cl (configuration not stated)	-4	0	0	8	2	x	x
O=C(COC(=O)c1ccccc1Cc1ccccc1)Nc1ccc(SC(F)F)cc1	19*	28	11	-32	9.6*	20*	14*
CC(Oc1ccc(Cl)cc1)c1ccnn1S(=O)(=O)c1ccccc1 (configuration not stated)	5	25	3	-7	8.9*	15	15*
CCNC(=O)CCc1nc(-c2ccc(C(C)C)cc2)no1	x	x	-5	7	-4	x	x
Cc1ccc(NC(=O)C(OC(=O)c2ccccc2Cl)c2ccccc2)cc1Cl (configuration not stated)	19*	39	15	-31	9.3*	31*	21*
COc1ccc(C)cc1NC(=O)CSc1nnc(COc2ccc(C)cc2)n1Cc1ccco1	0	11	19	-19	11*	26*	15*
CCN1CCn2c3c(c4cc(Cl)ccc42)CCCC31 (configuration not stated)	2	3	-5	12	-1	x	x
COC(=O)[C@]12C[C@H](CC(=O)NCC3CCCCC3)C(=O)N(Cc3ccccc3)C1=C[C@H](COCc1ccccc1)O[C@@H]2C	x	x	6	-10	0	x	x
Nn1c(SCC(=O)NC2CCCCC2)nnc1-c1cc(-c2ccc(Cl)cc2)n[nH]1	x	x	-2	-1	-1	x	x
O=C(Nc1nc(-c2ccccc2)cs1)c1ccc(S(=O)(=O)N2CCc3ccccc32)cc1	-5	18	13	-17	9.7*	10	9.7*
COc1ccccc1-c1nnc(SCC(=O)Nc2c(Cl)cccc2Cl)o1	-3	-5	3	-12	0	x	x
c1ccc(-n2c(SCc3cccc4ccccc34)nnc2-c2ccccn2)cc1	x	x	3	-7	9.2*	14	12*
C=CCOC(=O)C1=C[C@@H](c2coc3ccccc3c2=O)C[C@@H](OCc2ccc(CO)cc2)O1	0	3	7	-9	15*	26*	10*
Cc1cc(NC(=O)CSCC(=O)N(c2cccc(Cl)c2)C(C(=O)NC2CCCCC2)c2ccc(O)c(O)c2)no1 (configuration not stated)	-1	-13	8	-27	9.5*	-2	5
O=C(NC1CCC1)c1ccc(C#Cc2cccc(F)c2)cn1	x	x	-15	2	-2	x	x
O=C(c1ccccc1Cl)N1N=C(c2cccs2)CC1c1cccc(O)c1 (configuration not stated)	2	3	11	-18	9.0*	3	3
C[C@]12CCC(=O)C=C1CC[C@@H]1[C@@H]2[C@@H](O)C[C@@]2(C)[C@H]1CC[C@]2(O)C(=O)COC(=O)CCC(=O)O	1	-7	3	7	8.8*	4	3
O=[N+]([O-])c1cc([N+](=O)[O-])c(Oc2cccnc2Br)cc1NN1CCCCC1	0	19	3	10	11*	26*	15*
COc1ccccc1NS(=O)(=O)c1cc(NC(=O)c2cccs2)ccc1N1CCCCC1	1	29	7	-17	4	x	x
CCOC(=O)C1CCN(C(=O)c2cc3cc4ccc(OC)cc4nc3o2)CC1	0	46	i	6	-243	x	x
COc1ccccc1-c1cn[nH]c1-c1ccc(OCc2ccccc2)cc1O	7	-37	5	-22	2	x	x
SMILES	GRIN3A LBD mod	FAS TE block	ADAM10 inh	sPLA2-III inh	ADAM17 inh	ADAM10 ctr	ADAM17 confirm
COc1ccc(-c2cc(C)no2)cc1S(=O)(=O)N1CCN(c2ccccc2F)CC1	-3	30	-1	2	-3	x	x
COC(=O)[C@]12CCCCC=C1N(Cc1cccc3ccccc13)C(=O)[C@H](CC(=O)NCc1cccc3ccccc13)C2	x	24	16	-5	12*	23*	12*
O=C(NC1=C(Nc2ccc(Cl)cc2)C(=O)c2ccccc2C1=O)c1ccccc1	-3	17	4	13	0	x	x
CCN1C(=O)/C(=C/c2ccc(C)s2)NC1=S	0	-2	14	13	10*	12	12*
CCC(=O)N1CCc2cc(Br)c(S(=O)(=O)N3CCCC(C(=O)NC(C)(C)C)C3)cc21 (configuration not stated)	x	x	1	0	0	x	x
COc1ccc([C@H]2OC(=O)C[C@@H]2C(=O)N2CCN(c3ccccc3F)CC2)cc1OC	x	x	-7	9	-4	x	x
COc1ccccc1C(=O)NCC(=O)NC(C)CCc1ccccc1 (configuration not stated)	0	-3	-7	3	9.2*	3	5
COCCN(C(=S)Nc1ccc(OC)c(Cl)c1)C1CCN(C(C)C)CC1	7	-3	3	1	1	x	x
COc1cccc(C(=O)Nc2nc(-c3ccc(S(=O)(=O)N4CCOCC4)cc3)cs2)c1	-3	23	4	-5	0	x	x
Cc1ccc(C)c(NC(=O)CSc2nnc(-c3cc(C)[nH]n3)n2N)c1	0	-6	-4	1	11*	-3	-2
CN(Cc1ccccc1)C(=O)c1ccc(NC(=O)Cc2ccc(NC(=O)C3CCN(C(=O)C4CCCC4)CC3)cc2)cc1	-3	-4	3	-43	9.1*	33*	9.2*
CCN(CC)S(=O)(=O)c1ccc(OC)c(NC(=O)c2ccc(OC)c([N+](=O)[O-])c2)c1	-6	20	13	-14	13*	0	1
CC(=O)Nc1ccc(NC(=O)c2ccc(S(=O)(=O)N(C)c3ccccc3)cc2)cc1	1	-2	-2	-3	0	x	x
Cc1ccc(NC(=O)CSc2nnc(-c3n[nH]c4ccccc34)n2-c2ccccc2)c(C)c1	-3	4	19	-18	9.3*	4	10*
O=c1cc(-c2ccccc2Cl)oc2c(NS(=O)(=O)c3ccccc3OC(F)(F)F)ccc(O)c12	-3	x	15	-33	8.9*	34*	20*
